# Screening results deposited in PubChem by several laboratories.
# PPC-1+TRAIL kill: compounds killing PPC-1 cancer cells with TRAIL present, primary screen, TRAIL potentiator project, ATPLite luminescence, uHTS | PPC-1 cells + TRAIL, ATPLite viability luminescence | AID 1443, 2008 | actives 0.41% (n = 220,000) | cell killing (% activity), % at 4 µM or 5 µM;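 active = cell killing above 50% in the first pass at 4 µM, then a duplicate retest at 5 µM averaging 50% or more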;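 also: plate controls were cells with TRAIL plus DMSO for no effect and medium-only wells lacking cells for full effect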
# TRAIL sens C8: viability loss with TRAIL in NB7+C8 cells, primary screen, TRAIL sensitizer project, cell-based, ATPlite luminescence; inhibition (viability loss, TRAIL sensitization), % at 10 µM; actives 1% (n = 360,000); AID 624354, 2012;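 active = compounds causing at least 50% loss of cell viability in the single-dose screen, relative to plate controls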
# HSF1 inhib: HSF1 inhibitors in luciferase reporter cells, primary screen, cell-based, NIH3T3, luminescence; NIH3T3-HGL HSE-luciferase, MG132-induced, luminescence 8 h; active compounds read low; activity change, negative = inhibition, % at 7.5 µM (by protocol); actives 0.77% (n = 300,000);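 active = more than half of replicate wells show activity change below -50%, luminescence cut by over half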;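 also: luciferase reports HSF-1 transcriptional activity via heat shock element; 0% = median of DMSO wells and -100% = zero luminescence signal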
# HSP90 inh: HSP90 inhibitors, primary screen, cell lysate, luminescence; Rabbit reticulocyte lysate, luciferase refolding luminescence, 3 h; actives 0.91% (n = 290,000); Heat shock protein HSP 90 (rabbit reticulocyte lysate; luciferase refolding); AID 1789, 2009; inhibition, % at 5.6 µM;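 active = inhibition above the screen-wide mean plus 3 SD, computed separately per campaign, cut at about 16% in these data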;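 also: 0% = DMSO wells and 100% = 60 µM geldanamycin wells; inhibitors lower the luminescence because luciferase stays unfolded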
# STAT1 inh: STAT1 signaling inhibitors, primary screen, cell-based, HTS, luciferase reporter. NIH 3T3 STAT1-luciferase reporter, IFN-gamma, luminescence. inhibition, % at 5.5 µM. actives 0.35% (n = 200,000). AID 920, 2007;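 active = inhibition above a set limit, the mean inhibition across all tested compounds plus 3 SD, cut at about 34% in these data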;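 also: 0% = IFN-gamma with DMSO and 100% = IFN-gamma with 300 µM nifuroxazide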
# STAT3 inh: IL-6 driven STAT3 reporter inhibitors, primary screen, U3A cells, luciferase, luminescence, MLSCN library; actives 0.89% (n = 190,000); inhibition, % at 5.5 µM; IL-6 STAT3-luciferase reporter; host cell line lacks STAT1;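 active = inhibition above the mean inhibition across all screened compounds plus 3 SD, cut at about 44% in these data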;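 also: 0% = DMSO only wells and 100% = 100 µM nifuroxazide control wells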
# * marks the source's active call; other numbers are inactive results; · = no result shown. Shown are actives, neighbours in structure and some others; about 2.4% of the full set was active somewhere.
SMILES,PPC-1+TRAIL kill,TRAIL sens C8,HSF1 inhib,HSP90 inh,STAT1 inh,STAT3 inh
COn1c(SCc2ccc(Cl)cc2)nc2ccccc2c1=O,37,60*,15,-3,-8,22
C#CCNC(=O)c1cccn1-c1ncc(C(F)(F)F)cc1Cl,-1,-4,4,4,2,8
CCc1nnc(NC(=O)c2nc(S(=O)(=O)Cc3ccc(C)cc3)ncc2Cl)s1,·,95*,-60*,5,·,·
Cc1ccccc1NC(=O)N1C2CCCC1CC(NC(=O)C1CC1)C2 (stereo not given),12,-18,-70*,-2,-9,4
O=C(/C=C/c1ccco1)Nc1cc(Cl)ccc1C(=O)O,13,-3,-1,-1,3,-1
Cc1nc(-c2ccc(Cl)cc2)sc1C1(C)CC(c2ccccc2)=NO1 (stereo not given),·,11,-28,·,·,·
COc1ccc(-c2cc3ccc(OCC(=O)NCC4CCC(C(=O)O)CC4)cc3oc2=O)cc1 (stereo not given),·,59*,22,-1,·,·
O=C(NC(c1ccc(-c2ccccc2)cc1)c1cnccn1)C1CCN(Cc2cccs2)CC1 (stereo not given),·,-1,·,·,·,·
Cn1nc(CC(=O)NCc2cccc3ccccc23)c2ccccc2c1=O,5,-11,-3,-4,15,31
COc1ccc(NC(=O)CCl)cn1,14,·,-3,4,·,·
N/C(=N\OC(=O)c1ccco1)c1ccc(Br)cc1,0,3,25,-5,-67,16
CCS(=O)(=O)c1ncc(Cl)c(C(=O)Nc2ccc(S(=O)(=O)N3CCCC(C)C3)cc2)n1 (stereo not given),·,96*,-79*,1,·,·
COc1cc(NC(=O)Nc2cccn3nc(COCCO)nc23)cc(OC)c1OC,·,2,·,·,·,·
O=C(Cc1ccccc1)N1CCCC1c1ccccc1 (stereo not given),-3,-10,-2,2,-5,5
Nc1ccccc1C(=O)NNC1=C(C(=O)C(F)(F)F)CCC1,4,9,-52*,2,·,·
O=C(NC(=O)c1cccc(F)c1)OC[C@@H]1CCCN2CCCC[C@H]12,21,0,-78*,2,10,4
COc1ccccc1C(=O)NCC(=O)N/N=C/c1cc(Br)ccc1OC(=O)/C=C\c1ccco1,19,44,6,4,4,15
CCOc1ccccc1/C=N/Nc1ccnc(=O)[nH]1,·,1,-4,-1,·,·
Fc1ccccc1N1CCN(C(c2ccnc3ccccc23)c2nnnn2-c2ccc3c(c2)OCCO3)CC1 (stereo not given),·,5,·,·,·,·
CCN(CC)c1ccc(N)cc1,·,60*,·,·,·,·
COc1cc(C(=O)Nc2cc(C)ccn2)cc(OC)c1OC,29,-3,5,-1,2,-1
COC1=C(OC)C(=O)C(CCCCCCCCCCO)=C(C)C1=O,10,-12,·,27*,·,·
CCNc1c(NS(=O)(=O)c2ccc([N+](=O)[O-])cc2)c(=O)oc2ccccc12,·,13,7,-3,·,·
COc1ccc(C(=O)CSc2ccc(-c3ccccc3)nn2)cc1,7,-4,2,4,0,0
C=C1C(=O)c2sccc2C(c2ccc(OC)c(OC)c2)C1COC(C)=O (stereo not given),·,93*,·,·,·,·
SMILES,PPC-1+TRAIL kill,TRAIL sens C8,HSF1 inhib,HSP90 inh,STAT1 inh,STAT3 inh
Nc1nc2ccc(Cl)cc2cc1C(=O)NCCCN1CCOCC1,·,-17,·,·,·,·
O=S(=O)(SC1=NCCN1)c1ccccc1,·,-5,·,·,·,·
O=C(Nc1cccc(Cl)c1)N1CCOCC1,·,-10,-55*,-1,·,·
Cc1ccc(OCCCCn2cnc3ccccc32)cc1,30,-1,-79*,0,17,26
C/C(=N\NC(=O)c1c(Br)c(C)nn1C)c1cccc(NC(=O)c2ccccc2C)c1,11,0,8,-4,-8,13
CCOC(=O)Cc1csc(NC(=O)NC2(C(F)(F)F)Oc3ccc(Cl)cc3O2)n1 (stereo not given),5,38,20,6,1,4
CC1CC(C)CN(c2ncnc3c2cnn3-c2ccc(Cl)cc2)C1 (stereo not given),·,24,-52*,2,-18,-1
N/C(=N\OC(=O)c1cccc(Br)c1)c1ccc([N+](=O)[O-])cc1,·,-15,17,4,·,·
